The values that follow are results of earlier work, collected in PubChem BioAssay AID977611.

A word on the Kd: it is the equilibrium constant for the complex coming apart.

The nature of the series: PubChem AID 977611. The settings on record: PDB protein-ligand complexes, literature Kd.

Where a name gives a salt, the structure may show the parent alone. Among all 3,900 compounds or so, about 3,900 (100%) were called active. No cut-off is given here; in the data, nearly all actives have Kd up to about 4200 µM. The set was probably picked from earlier hits. Some of the results follow. Bridge positions count the residues as written; N and C are the ends. Where a SMILES comes first, the peptide text is derived from it. Non-standard residues stand in square brackets, D forms with d. Residues, ends and D or L forms follow the SMILES beside them. Peptide text beside a SMILES is read from it. [ ]: non-standard residue; d: D form. * marks the point of attachment. Orn(CH(NH2)2) = NC(N)NCCC[C@H](N)C(=O)O; Tfa = O=C(C(F)(F)F)*

With `CC[C@H](C)[C@H](NC(=O)[C@H](CO)NC(=O)[C@@H](N)Cc1ccccc1)C(=O)N[C@H](C(=O)NCC(=O)N[C@H](C(=O)N[C@@H](CC(C)C)C(=O)N[C@@H](Cc1ccc(O)cc1)C(=O)N1CCC[C@H]1C(=O)O)[C@@H](C)O)C(C)C` (H-FSIVGTLYP-OH), the Kd (protein: Gephyrin GephE, PDB entry 4tk3) is 8 µM (active) and the Kd (protein: Gephyrin GephE, PDB entry 4tk4) was 8 µM (active). Take `CC[C@H](C)[C@H](NC(=O)[C@H](CC(N)=O)NC(=O)[C@@H](N)Cc1ccccc1)C(=O)N[C@H](C(=O)NCC(=O)N[C@H](C(=O)N[C@H](C(=O)N[C@@H](Cc1ccc(O)cc1)C(=O)N1CCC[C@H]1C(=O)N[C@H](C(=O)N[C@@H](CC(N)=O)C(=O)O)[C@@H](C)CC)[C@@H](C)O)[C@@H](C)O)C(C)C` (H-FNIVGTTYPIN-OH): the Kd (protein: Gephyrin GephE, PDB entry 4tk1) is 190 µM (active). Regarding `NC(N)=NCCC[C@@H](C(=O)O)N1[C@@H](C(=O)O)CC[C@@H]1O`, the Kd (protein: Nopaline-binding periplasmic protein NocT-M117N, PDB entry 4pp0) was 39.9 µM (active). Turning to `NC(N)=NCCC[C@@H](C(=O)O)N1[C@H](O)CC[C@@H]1C(=O)O`, where the note is “protein: Nopaline-binding periplasmic protein NocT WT, PDB entry 4pow”, the equilibrium dissociation constant (Kd) was 0.5 µM (active). For the compound `C[N+](C)(C)CCO[P+](O)(O)O`, the Kd (protein: Ficolin-2, PDB entry 4nyt) was 4100 µM (active). Turning to `CC(O)C1C(=O)[C@H]2[C@@H]3c4c[nH]c5cccc(c45)C[C@@H]3C(C)(C)N2C1=O` (some centres not stated), the Kd (protein: Sarcoplasmic/endoplasmic reticulum calcium ATPase 1, PDB entry 2EAS) is 0.007 µM (active). Consider `CC(=O)N[C@H]1[C@H](O[C@H]2[C@H](O)[C@@H](O)CN[C@@H]2CO)O[C@H](CO)[C@@H](O[C@@H]2O[C@H](CO)[C@@H](O)[C@H](O)[C@H]2NC(C)=O)[C@@H]1O`, for which, where the note is “protein: Lysozyme C, PDB entry 4hpi”, the Kd is 14.2 µM (active). `CC(=O)N[C@H]1[C@H](O[C@H]2[C@H](O)[C@@H](O)CN[C@@H]2CO)O[C@H](CO)[C@@H](O[C@@H]2O[C@H](CO)[C@@H](O[C@@H]3O[C@H](CO)[C@@H](O)[C@H](O)[C@H]3NC(C)=O)[C@H](O)[C@H]2NC(C)=O)[C@@H]1O`: the Kd (protein: Lysozyme C, PDB entry 4hp0) was 0.76 µM (active). Take `OC[C@H]1O[C@@H](O)[C@H](O)[C@@H](O)[C@@H]1S[C@@H]1O[C@@H](CO[P+](O)(O)O)[C@@H](O)[C@H](O)[C@H]1O`: the Kd (protein: 6-phospho-beta-glucosidase, PDB entry 4ipn) was 409 µM (active). On to `O[C@@H]1[C@H](O)[C@@H](CO[P+](O)(O)O)O[C@@H]1O`, for which the Kd runs as follows: (protein: Transcriptional regulator LsrR, PDB entry 4l5j) 1000 µM (active); (protein: Transcriptional regulator LsrR, PDB entry 4l51) 995 µM (active).

As to `CO[C@H]1O[C@H](CO)[C@@H](O)[C@H](O)[C@@H]1S[C@H]1O[C@H](CO)[C@@H](O)[C@H](O)[C@@H]1O`, the Kd (protein: MANNOSYL-OLIGOSACCHARIDE 1,2-ALPHA-MANNOSIDASE, PDB entry 4ayp) is 0.755 µM (active).

Regarding `O=C1OC[C@@H](O[C@@H]2OC[C@@H](O[C@@H]3OC[C@@H](O)[C@H](O)[C@H]3O)[C@H](O)[C@H]2O)[C@H](O)[C@H]1O`, under “protein: Selenomethionine XBP1, PDB entry 4g68”, the Kd is 0.012 µM (active). As to `CC(C)[C@@H]1NC(=O)[C@H](Cc2c[nH]cn2)NC(=O)[C@H](Cc2ccc(O)cc2)NC(=O)[C@H]([C@@H](C)O)NC(=O)[C@H](Cc2c[nH]cn2)NC(=O)[C@H](Cc2ccc(O)cc2)NC(=O)CSC[C@@H](C(N)=O)NC(=O)[C@H](Cc2ccc(O)cc2)NC(=O)[C@H](Cc2ccc(O)cc2)NC(=O)[C@H](CC(N)=O)NC(=O)[C@H]([C@@H](C)O)NC(=O)[C@H](CCCN=C(N)N)NC(=O)[C@H](CCCN=C(N)N)NC(=O)[C@H](CCCCNC(=O)C(F)(F)F)NC1=O` ({CH2CO}-YHTYHVK(Tfa)RRTNYYC-NH2; thioether N-14), the Kd (protein: NAD-dependent protein deacetylase sirtuin-2, SIRT2, PDB entry 4l3o) was 1 µM (active). For the compound `Cc1noc(C)c1-c1ccc(-c2[nH]c3cncc[n+]3c2NC(C)(C)C)cc1`, the Kd (protein: Bromodomain-containing protein 4 BRD4, PDB entry 4wiv) is 0.55 µM (active). Regarding `CC[C@H](C)[C@H](NC(=O)[C@H](CCC(=O)O)NC(=O)[C@H](Cc1cnc[nH]1)NC(=O)[C@@H](NC(=O)[C@@H](NC(=O)[C@H](CO)NC(C)=O)[C@@H](C)O)C(C)C)C(=O)N[C@@H](CC(C)C)C(=O)N[C@@H](CO)C(=O)N[C@@H](CCCCN)C(=O)N[C@@H](CC(C)C)C(=O)N[C@@H](CO)C(=O)O` (Ac-STVHEILSKLS-OH), the Kd (protein: S100A10, PDB entry 1bt6) is 2 µM (active). In the case of `CC(=O)N[C@@H](Cc1ccccc1)C(=O)N[C@@H](Cc1cnc[nH]1)C(=O)N[C@H](C(=O)N[C@@H](C)C(N)=O)[C@@H](C)O` (Ac-FHTA-NH2), the Kd (protein: DNA REPAIR AND RECOMBINATION PROTEIN RADA, PDB entry 4b3b) is 250 µM (active). With `CC(C)[C@H](N)C(=O)N[C@@H](CCC(=O)O)C(=O)N[C@@H](CCC(N)=O)C(=O)N[C@@H](Cc1cnc[nH]1)C(=O)N[C@@H](Cc1cnc[nH]1)C(=O)N[C@@H](CCCNC(N)N)C(=O)N[C@@H](CCCNC(N)N)C(=O)N[C@H](C(=O)N[C@@H](CC(=O)O)C(=O)N[C@@H](CC(N)=O)C(=O)N[C@@H](CC(=O)O)C(=O)O)[C@@H](C)O` (H-VEQHH[Orn(CH(NH2)2)][Orn(CH(NH2)2)]TDND-OH), where the note is “protein: 13F6-1-2 Fab fragment heavy chain, PDB entry 2qhr”, the Kd is 0.041 µM (active). `CC(=O)N[C@@H](CO)C(=O)N[C@@H](Cc1cnc[nH]1)C(=O)N[C@H](C(=O)N[C@@H](C)C(=O)N[C@H](C(=O)N[C@@H](CCC(=O)O)C(=O)N[C@@H](CC(N)=O)C(=O)N[C@@H](C)C(=O)N[C@@H](CC(C)C)C(=O)O)C(C)C)C(C)C`: the Kd (protein: HLA class I histocompatibility antigen, B-39 alpha chain, PDB entry 4o2c) is 0.01 µM (active). For the compound `CC(=O)NCC(=O)N[C@@H](CO)C(=O)N[C@@H](C)C(=O)N[C@@H](CCCNC(N)N)C(=O)N[C@@H](C)C(=O)N[C@@H](CCC(=O)O)C(=O)N[C@H](C(=O)N[C@@H](Cc1cnc[nH]1)C(=O)N[C@@H](CC(C)C)C(=O)O)C(C)C` (Ac-GSA[Orn(CH(NH2)2)]AEVHL-OH), the Kd (protein: WD repeat-containing protein 5, PDB entry 3eg6) was 1.7 µM (active). Turning to `CC(C)[C@H](NC(=O)[C@H](CCC(=O)O)NC(=O)[C@H](C)NC(=O)[C@H](CCCNC(N)N)NC(=O)[C@H](C)N)C(=O)N[C@@H](Cc1cnc[nH]1)C(=O)O` (H-A[Orn(CH(NH2)2)]AEVH-OH), the Kd (protein: WD repeat-containing protein 5, PDB entry 3emh) is 0.14 µM (active).
